{
  "source": "the supplement of paper PMC8728848",
  "binders": {"B1": {"name": "AAL (Agrocybe aegerita), Q6WY08 (protein)", "chain": "MQGVNIYNISAGTSVDLAAPVTTGDIVTFFSSALNLNAGAGNPNNTTLNLFAENGAYLLHIAHRLQENVIIFNSRQPDGPWLVEQRVSDVANQFAGIDGKAMVTVFDHGDKYQVVINEKTVIQYTKQISGLTLSLSYNATEETSIFSTVVEAVTYTGLALEHHHHHH"}},
  "assay_in_all_cases": "glycan array binding signal (z-score within array); higher = stronger binding",
  "details_in_all_cases": "glycan notation: IUPAC condensed, linker removed; mutation: F63H",
  "key": {"[1]": {"target": "Neu5Ac(a2-6)Gal(b1-4)GlcNAc(b1-3)Gal(b1-4)GlcNAc(b1-2)Man(a1-3)[Neu5Ac(a2-6)Gal(b1-4)GlcNAc(b1-3)Gal(b1-4)GlcNAc(b1-2)Man(a1-6)]GalNAc", "how_it_was_run": "(§1)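 Negative Z-scores can be read as non-binding. The Z-score is calculated within each array and then averaged across arrays of one protein sequence at different concentrations or buffers and across linkers. Arrays, 3228 in all, were curated from the Consortium for Functional Glycomics database and kept only where the protein sequence was available.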"}, "[2]": {"target": "Neu5Ac(a2-6)Gal(b1-4)GlcNAc(b1-6)[Gal(b1-3)]GalNAc", "how_it_was_run": "as §1"}, "[3]": {"target": "Neu5Gc(a2-3)Gal(b1-4)Glc", "how_it_was_run": "as §1"}, "[4]": {"target": "Neu5Gc(a2-3)Gal(b1-4)[Fuc(a1-3)]GlcNAc", "how_it_was_run": "as §1"}},
  "note": "This excerpt belongs to a sample that is enriched for the strongest signals.",
  "data": [
    {"binder": "B1", "values": [
      {"measurement": "glycan array binding signal (z-score)", "setting": "[1]", "result": -0.58},
      {"measurement": "glycan array binding signal (z-score)", "setting": "[2]", "result": 0.137},
      {"measurement": "glycan array binding signal (z-score)", "setting": "[3]", "result": 1.34},
      {"measurement": "glycan array binding signal (z-score)", "setting": "[4]", "result": 0.023}
    ]}
  ]
}
